Outcome and AC50 data for 35 compounds are collected here from PubChem BioAssay (EPA / NIEHS).

“And” between values parts separate entries of the source, which are not always exact repeats. Identical values can stand only once. Inconclusive results are not listed. The source holds several records for some structures; these can differ, active in one and inactive in another. The source made the active and inactive calls. Rule for the calls: active = hit-call score of the fitted dose curve at least 0.9, where 1 is the maximum; inconclusive = response in the unintended direction; inactive = score below 0.9.

Sequence of Cellular tumor antigen p53 (Homo sapiens) (P04637 whole entry, looked up): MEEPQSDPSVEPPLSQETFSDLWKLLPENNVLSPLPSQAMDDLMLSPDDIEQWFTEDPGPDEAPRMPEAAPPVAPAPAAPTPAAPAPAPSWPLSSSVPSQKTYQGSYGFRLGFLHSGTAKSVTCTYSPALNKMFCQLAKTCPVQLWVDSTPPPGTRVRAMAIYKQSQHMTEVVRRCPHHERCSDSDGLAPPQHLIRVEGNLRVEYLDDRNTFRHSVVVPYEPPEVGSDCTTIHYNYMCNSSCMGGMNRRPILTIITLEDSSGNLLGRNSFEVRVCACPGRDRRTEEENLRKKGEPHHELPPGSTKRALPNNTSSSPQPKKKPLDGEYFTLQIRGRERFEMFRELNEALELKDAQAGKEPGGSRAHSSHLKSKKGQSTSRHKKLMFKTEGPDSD

Test system in one assay: not listed separately
Put plainly: TOX21_p53_BLA_p3_viability: Viability Assessment in the Tox21 HCT-116 p53 Agonism Beta-lactamase Assay, Phase 3 (AID 2283593).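 Note: cells exposed to compound for 16 h before reading.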 The method in brief:
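Cellular ATP was quantified by CellTiter-Glo luminescence, read after 30 min at room temperature. Beforehand, HCT116 cells (4000/well) received compound 5 h post-seeding, 217-fold diluted from DMSO, then incubated 16 h at 37C.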
For `Oc1ccc(-c2ccccc2)cc1`, the compound was classed as inactive.

Broadly, the AC50 is the midpoint of the concentration-response curve, whichever way the signal moves. For `CCCCCCCCSC(=O)Oc1cc(Cl)nnc1-c1ccccc1`, the AC50 is 59.1 µM (active).

As for `O=S(=O)(c1ccc(Cl)cc1)c1ccc(Cl)cc1`, the outcome was inactive.

`C=CC#N`: the compound was classed as inactive.

Take `O=P(O)(O)CN(CP(=O)(O)O)CP(=O)(O)O`: the compound was called inactive.

For `COP(=O)(OC)O/C(=C\Cl)c1cc(Cl)c(Cl)cc1Cl`, the result was inactive.

In the case of `Cl/C=C/Cl`, the compound was called inactive.

Turning to `[O-][Cl+2]([O-])O`, the compound was called inactive.

Take `Clc1ccc(COC(Cn2ccnc2)c2ccc(Cl)cc2Cl)cc1` (stereo not drawn): the AC50 is 72.9 µM (active) and 73.5 µM (active) and 23 µM (active).

As to `CCOC(=O)CP(=O)(OCC)OCC`, the call was inactive.

For the compound `CC(=O)OC(c1ccccc1)C(Cl)(Cl)Cl` (stereo not drawn), the compound was called inactive.

`CCC(C)c1cccc(C(C)CC)c1O` (stereo not drawn): the compound was classed as inactive.

In the case of `CC(C)(c1ccc(OCC2CO2)cc1)c1ccc(OCC2CO2)cc1` (stereo not drawn), the AC50 was 64.5 µM (active) and the call was inactive.

Consider `COP(=O)(OC)OC`, for which the compound was classed as inactive.

For `OCc1ccco1`, the call was inactive.

In the case of `CCOP(=O)(CN(CCO)CCO)OCC`, the result was inactive.

Take `O=[N+]([O-])c1ccc2c3c(cccc13)CC2`: the call was inactive.

For `O=C/C=C/c1ccccc1`, the result was inactive.

For `Cc1ccccc1C(=O)Nc1cccc(OC(C)C)c1`, the outcome was inactive.

The target in a further assay is Cellular tumor antigen p53 (Homo sapiens) (UniProt P04637). Put plainly: TOX21_p53_BLA_p3_ratio: Tox21 HCT-116 p53 Agonism Beta-lactamase Assay, Ratio, Phase 3 (AID 2283596). The method in brief:
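HCT116 p53-bla cells (4000/well) given compound in DMSO (217-fold dilution) after 5 h, incubated 16 h at 37C. CCF4-AM substrate 2 h at room temperature; 460/530 nm emission ratio, gain fitted against DMSO.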
On to `Oc1ccc(-c2ccccc2)cc1`, for which the outcome was inactive.

On to `Nc1cccc2ccccc12`, for which the result was inactive.

On to `CCCCCCCCSC(=O)Oc1cc(Cl)nnc1-c1ccccc1`, for which the outcome was inactive.

With `N#Cc1ccccn1`, the result was inactive.

With `O=S(=O)(c1ccc(Cl)cc1)c1ccc(Cl)cc1`, the outcome was inactive.

Regarding `CN(C)P(=O)(N(C)C)N(C)C`, the result was inactive.

For `C=CC#N`, the result was inactive.

Consider `COc1ccc(C=O)cc1`, for which the outcome was inactive.

For `O=P(O)(O)CN(CP(=O)(O)O)CP(=O)(O)O`, the outcome was inactive.

For the compound `COP(=O)(OC)O/C(=C\Cl)c1cc(Cl)c(Cl)cc1Cl`, the result was inactive.

For `C[C@H]1O[C@@H](O[C@H]2[C@@H](O)C[C@H](O[C@H]3[C@@H](O)C[C@H](O[C@H]4CC[C@@]5(C)[C@H](CC[C@@H]6[C@@H]5CC[C@]5(C)[C@@H](C7=CC(=O)OC7)CC[C@]65O)C4)O[C@@H]3C)O[C@@H]2C)C[C@H](O)[C@@H]1O`, the outcome was inactive.

Take `Cl/C=C/Cl`: the result was inactive.

Turning to `[O-][Cl+2]([O-])O`, the result was inactive.

As for `Clc1ccc(COC(Cn2ccnc2)c2ccc(Cl)cc2Cl)cc1` (stereo not drawn), the AC50 was 66.3 µM (active) and 45.5 µM (active) and 34.6 µM (active).

For `BrCCBr`, the result was inactive.

On to `CC(C#N)CCC#N` (stereo not drawn), for which the outcome was inactive.

`CCOC(=O)CP(=O)(OCC)OCC`: the outcome was inactive.

Consider `CC(=O)OC(c1ccccc1)C(Cl)(Cl)Cl` (stereo not drawn), for which the outcome was inactive.

`CNC`: the result was inactive.

Turning to `Clc1nc(Cl)nc(Cl)n1`, the outcome was inactive.

`CC(C)(c1ccc(OCC2CO2)cc1)c1ccc(OCC2CO2)cc1` (stereo not drawn): the AC50 was 84.2 µM (active) and 80.6 µM (active).

Take `COc1cc2c(cc1OC)[C@@]13CCN4CC5=CCO[C@H]6CC(=O)N2[C@H]1[C@H]6[C@H]5C[C@H]43`: the result was inactive.

`O=[N+]([O-])c1c(Cl)c(Cl)cc(Cl)c1Cl`: the outcome was inactive.

Regarding `COP(=O)(OC)OC`, the result was inactive.

Take `OCc1ccco1`: the result was inactive.

`CC(C)OC(=O)Nc1ccccc1`: the result was inactive.

On to `CCCCOCCOC(C)=O`, for which the result was inactive.

With `O=[N+]([O-])c1ccc2c3c(cccc13)CC2`, the result was inactive.

As to `CNC(=O)O/N=C/C(C)(C)S(C)=O` (stereo not drawn), the result was inactive.

Turning to `O=C/C=C/c1ccccc1`, the outcome was inactive.

For the compound `CCCCC(CC)CO[N+](=O)[O-]` (stereo not drawn), the result was inactive.

Consider `Nc1ccc(-c2ccc(N)c(Cl)c2)cc1Cl`, for which the AC50 is 15.7 µM (active) and 18.6 µM (active); the outcome was inactive.
